Compounds without any hit were thinned out: in the full panel of roughly 83,000, 20% have a hit.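 The endpoint reported here, percent growth, reads 100 for growth as untreated, 0 for no net growth and -100 for all cells dead.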 Active and inactive are the calls of the source. How the source made its calls: active means growth percent below 10; inactive means the rest.

The text below walks through data of PubChem BioAssay (NCI).

What all share (assay): NCI-60 one-dose screen, 48 h (100 = growth as untreated, 0 = no growth, -100 = all killed)
Holding throughout (conditions): 10 µM

The test system of test [1] is NCI-H23 lung.
Test [2] deals with NCI-H322M lung.
In test [3] the test system is HOP-62 NSCLC.
In test [4] the test system is NCI-H460 lung.
The test system of test [5] is HOP-92 NSCLC.
Test [6] concerns NCI-H522 lung.
Test [7] relates to A549/ATCC NSCLC.
Test [8] relates to 786-0 renal.
Test [9] deals with COLO 205 colon.
The subject of test [10] is DU-145 prostate.
Test [11] deals with K-562 leukemia.
The subject of test [12] is MALME-3M melanoma.
The subject of test [13] is MDA-MB-231 breast.
In test [14] the test system is RXF 393 renal.
For test [15], the system named is SF-268 CNS.
Test [16] has as its system SF-295 CNS.
Test [17] has as its system SF-539 CNS.
Test [18] concerns UACC-257 melanoma.
For test [19], the system named is M14 melanoma.
Test [20] relates to NCI-H226 lung.

On to `COC(=O)c1ccc(C(C)C)cc1`, for which the growth was 100% (inactive) in test [1]; 95.8% (inactive) in test [2]; 87.8% (inactive) in test [3]; 114% (inactive) in test [4]; 82.7% (inactive) in test [5]; 79.3% (inactive) in [6]. The growth was 90.5% (inactive) in [7]; 100% (inactive) in [8]; 98% (inactive) in test [9]; 105% (inactive) in [10]; 116% (inactive) in test [11]; 99.9% (inactive) in test [12]. The growth was 113% (inactive) in test [13]; 122% (inactive) in [14]; 101% (inactive) in test [15]; 100% (inactive) in [16]; 102% (inactive) in [17]; 90.9% (inactive) in test [18]. Also, the growth in test [19] was 88.6% (inactive).

With `Cc1cc(Cc2cc(C)c(N)cc2N)c(N)cc1N`, the growth in test [1] is 86.6% (inactive); in test [20], 81.7% (inactive); in [3], 88.1% (inactive); in test [4] it was 101% (inactive); in test [5] it was 91.4% (inactive); in [6], 89.4% (inactive). The growth is 85.2% (inactive) in test [7]; 104% (inactive) in test [8]; 92.8% (inactive) in test [9]; 105% (inactive) in test [10]; 101% (inactive) in [11]; 95.2% (inactive) in test [12]. The growth was 83.9% (inactive) in test [13]; 103% (inactive) in [14]; 90.9% (inactive) in test [15]; 104% (inactive) in test [16]; 103% (inactive) in [17]; 85.3% (inactive) in test [18]. The growth in test [19] was 101% (inactive).

As for `Nc1ncnc2c1nc(N)n2C1OC(CO)C(O)C1O` (configuration not stated), the growth in [1] was -22.9% (active); in [20] it was -75.4% (active); in [3], -52.9% (active); in test [4], -60.3% (active); in test [5], -29.8% (active); in test [6], -63.3% (active). For the same molecule, the growth in test [7] was -25.8% (active); in test [8] it was -85.6% (active); in test [10], -21.8% (active); in [11] it was 19.3% (inactive); in test [13], -16.9% (active); in test [14], -59.6% (active). Also, the growth in test [15] is -57.8% (active); in [16], -70.2% (active); in test [17], -94.4% (active); in test [18] it was -56.6% (active); in [19] it was -85.6% (active).

`CC(=O)OC(C(=O)O)c1ccccc1` (configuration not stated): the growth in test [1] was 111% (inactive); in [20], 110% (inactive); in [3], 112% (inactive); in test [5], 80.4% (inactive); in test [6], 107% (inactive); in [7] it was 106% (inactive). For the same molecule, the growth in test [8] is 109% (inactive); in test [9], 118% (inactive); in test [10], 106% (inactive); in [11], 108% (inactive); in test [13], 105% (inactive); in test [14], 112% (inactive). The growth in [15] was 101% (inactive); in test [16], 113% (inactive); in test [17], 111% (inactive); in [18] it was 106% (inactive); in test [19], 110% (inactive).

`CC12CC3CC1C(C(=O)O2)C3C(=O)O` (configuration not stated): the growth in test [1] is 96.8% (inactive); in test [20] it was 105% (inactive); in [3], 98.9% (inactive); in [5] it was 107% (inactive); in test [6], 96% (inactive); in [7], 96.3% (inactive). The growth in [8] is 108% (inactive); in test [9], 102% (inactive); in test [10] it was 106% (inactive); in [11] it was 95.6% (inactive); in [12], 94.2% (inactive); in test [13] it was 109% (inactive). In addition, the growth is 109% (inactive) in test [14]; 99.2% (inactive) in test [15]; 101% (inactive) in [16]; 97.4% (inactive) in test [17]; 92.1% (inactive) in [18]; 117% (inactive) in [19].

For the molecule `COCCCC/C(=N\OCCN)c1ccc(C(F)(F)F)cc1`, the growth in test [1] is 100% (inactive); in test [20], 101% (inactive); in test [4] it was 106% (inactive); in [5], 63.2% (inactive); in test [7], 102% (inactive); in test [8] it was 100% (inactive). Moreover, the growth in [9] was 101% (inactive); in [10], 123% (inactive); in [12], 112% (inactive); in test [13] it was 74% (inactive); in test [14] it was 97.4% (inactive); in test [15], 102% (inactive). Also, the growth was 90.3% (inactive) in test [16], 109% (inactive) in [17], 106% (inactive) in test [18] and 109% (inactive) in test [19].

Take `Cc1ccc(C(=O)NC2c3ccccc3Oc3ccccc32)cc1`: the growth in [1] is 70.4% (inactive); in [20] it was 79% (inactive); in test [3], 32.2% (inactive); in test [4] it was 59.8% (inactive); in test [5], 62.1% (inactive); in [6], 41.2% (inactive). The growth in [7] was 48.9% (inactive); in test [8], 25.7% (inactive); in test [9], 73.6% (inactive); in [10], 88.2% (inactive); in test [11], 14.3% (inactive); in [12], 53.2% (inactive). In addition, the growth in test [13] was 58.4% (inactive); in [14] it was 74.9% (inactive); in [15] it was 64.1% (inactive); in test [16] it was 24.8% (inactive); in test [17], 61.3% (inactive); in [18], 57.7% (inactive). For the same molecule, in [19], the growth was 36% (inactive).

With `O=C(O)/C=C/c1ccc2c(c1)CCC2`, the growth was 113% (inactive) in test [1]; 105% (inactive) in [20]; 94.6% (inactive) in test [3]; 103% (inactive) in [4]; 106% (inactive) in [7]; 101% (inactive) in test [8]. For the same molecule, the growth in [9] is 105% (inactive); in [10] it was 118% (inactive); in test [11], 86.9% (inactive); in [12] it was 121% (inactive); in test [13], 118% (inactive); in [14] it was 106% (inactive). In addition, the growth in test [15] was 116% (inactive); in test [16] it was 98.9% (inactive); in [17], 106% (inactive); in test [18], 97.8% (inactive); in test [19], 106% (inactive).

Take `CSC(=N\N=C\c1ccc(N(C)C)cc1)/N=C/N(C)C`: the growth in test [1] was 112% (inactive); in test [20], 90% (inactive); in test [2] it was 102% (inactive); in test [4], 95.4% (inactive); in [6] it was 107% (inactive); in test [7] it was 103% (inactive). In addition, the growth was 103% (inactive) in test [8]; 110% (inactive) in test [9]; 117% (inactive) in test [10]; 111% (inactive) in test [11]; 104% (inactive) in [12]; 106% (inactive) in test [13]. In addition, the growth in test [14] is 95.1% (inactive); in test [15], 111% (inactive); in test [16] it was 84.6% (inactive); in test [17] it was 96% (inactive); in [18], 100% (inactive); in [19], 104% (inactive).

As for `CN(C)c1nc2c([nH]1)c(=O)n(C)c(=O)n2C`, the growth was 99.8% (inactive) in [1]; 81.2% (inactive) in test [20]; 105% (inactive) in [2]; 103% (inactive) in test [4]; 73.1% (inactive) in test [6]; 92.2% (inactive) in test [7]. For the same molecule, the growth in test [8] is 105% (inactive); in [10], 116% (inactive); in test [11] it was 96.5% (inactive); in test [12], 101% (inactive); in [13], 107% (inactive); in test [15], 105% (inactive). Also, the growth was 104% (inactive) in test [16], 107% (inactive) in test [17], 87.8% (inactive) in test [18] and 108% (inactive) in [19].

Take `Cc1nc2ccccc2c2nnc(SCC(=O)N(Cc3ccccc3)c3ccccc3)n12`: the growth is 89.1% (inactive) in [1]; 94% (inactive) in [20]; 95.7% (inactive) in test [3]; 107% (inactive) in test [4]; 82.5% (inactive) in test [5]; 70.9% (inactive) in [6]. The growth was 103% (inactive) in [8]; 101% (inactive) in [9]; 85.9% (inactive) in test [11]; 92.1% (inactive) in test [13]; 94.6% (inactive) in [15]; 88.2% (inactive) in [16]. Also, the growth in test [17] was 99.2% (inactive); in test [18], 92.8% (inactive); in test [19], 119% (inactive).

Turning to `CCOc1ccc(Br)cc1/C=N\N=C\c1cc(Br)ccc1OCC`, the growth in [20] was 97.6% (inactive).
